Source: PubChem BioAssay
Vaccinia mCherry: inhibitors of vaccinia virus infection (mCherry reporter signal); Potency, µM (top dose mostly 36.5 µM), most hits filed as inhibitors; 0.63% of 310,000 active; Vaccinia virus mCherry reporter infection, fluorescence; calls by dose curve; tested in A549 cells; note: nearly all actives have a fitted effect of over 35% in size
VACV Venus inh: vaccinia inhibition (Venus reporter). Vaccinia virus Venus reporter expression, fluorescence. Potency, µM (series often up to 36.5 µM), most hits filed as inhibitors. 0.46% of 330,000 active; calls by dose curve; tested in A549 cells; note: nearly all actives have a fitted effect of over 30% in size
HCV inh: blocks hepatitis C virus; AID 651820; Potency, µM (series often up to 41.8 µM), hits mostly inhibitors; Huh7.5.1 HCVcc-Cre infection, luciferase reporter, 44 h; 3.4% of 340,000 active
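After 44 h co-culture of compound, cells and HCVcc-Cre (~0.5 moi), substrate is added for 15 min at room temperature and luciferase measured over 15 sec. Cells were seeded at 1,000/well and pre-cultured 4 h.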
HCV confirm: HCV inhibition, cherry-pick confirmation | shares compounds with HCV inh | HCVcc-Cre infectious virus cell assay, luciferase, inhibition | Potency, µM (top dose mostly 41.8 µM), usual class: inhibitors | 78% of 640 active | AID 720575; note: nearly all actives have a fitted effect of over 80% in size
HCV host tox: host cell cytotoxicity counter-screen for HCV inhibitors | shares compounds with HCV inh | HCV host cell line cytotoxicity counterscreen | Potency, µM (series often up to 41.8 µM), actives largely listed as inhibitors | 22% of 640 active | AID 720576;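 note: 44 h compound exposure; nearly all actives have a fitted effect of over 55% in size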
Of the large screens only hits and unclear results are named; the others gave an inactive call (follow-up assays come after a bar, where shown). Sampled rows, rich in hits. Any-hit rate of the full collection: about 3.3%. Unless noted, calls come from the whole dose curve; as a rule, active = well fitted curve in the direction sought with a large enough effect; inconclusive = small, poorly fitted or top-dose-only effect, or another doubt; inactive = no such curve, though single readings can be large; an effect the other way counts as inactive or inconclusive.

CCN(CC)S(=O)(=O)c1ccc2c(c1)N(CC(=O)N1CCN(c3ccc(OC)cc3)CC1)C(=O)CO2	none (no result: HCV inh)
CCOc1ccc(-c2cn3c(n2)sc2cc(C(=O)NCCCN4CCCCC4)ccc23)cc1	none (no result: HCV inh)
CC(=O)Nc1ccc(SC[C@H](Cc2ccccc2)N2CC[C@@H](N)CCC2=O)cc1	none (no result: HCV inh)
Cc1ccc(CN2CCC(C3(c4ccccn4)NC(=O)N(CC4CCCO4)C3=O)CC2)cc1C (stereo not given)	none (no result: HCV inh)
O=Cc1ccc(I)cc1	none (no result: HCV inh)
COC(=O)C1=C(C)NC(C)=C(C(=O)OCC2CCCO2)C1c1cccc(Br)c1 (stereo not given)	none
O=Cc1c(Cl)nc2ccccn12	none
CN(C)c1ccc(/C=C/c2sc3ccccc3[n+]2Cc2ccccc2)cc1	none (no result: HCV inh)
Nc1nc(F)nc2c1ncn2[C@@H]1O[C@H](CO)[C@@H](O)[C@H]1O	Vaccinia mCherry 1µM, VACV Venus inh 1.12µM, HCV inh 0.794µM | HCV confirm 1.99µM | HCV host tox 6.28µM
O=[N+]([O-])c1ccccc1Nc1c2ccccc2nc2ccccc12	Vaccinia mCherry inconclusive, HCV inh inconclusive
O=C(Nc1ccc(S(=O)(=O)Nc2ccccc2)cc1)c1ccc(CN2CCOCC2)cc1	HCV inh 2.24µM (no result: Vaccinia mCherry, VACV Venus inh) | HCV confirm 1.77µM | HCV host tox inactive
CC(=O)c1sc(NC(=O)CCS(=O)(=O)c2ccc(C)cc2)nc1C	VACV Venus inh inconclusive, HCV inh 2.82µM | HCV confirm inconclusive | HCV host tox inconclusive
Cc1c(C=O)c(=O)n(-c2ccccc2)n1C	none (no result: Vaccinia mCherry, VACV Venus inh)
COc1ccc([N+](=O)[O-])cc1NC(=O)CSc1ccc2ccccc2c1	HCV inh inconclusive | HCV confirm 12.5µM | HCV host tox inconclusive
CSc1ccc(CNC(=O)C2CCC(=O)N(Cc3cccc(F)c3)C2)cc1 (stereo not given)	none (no result: HCV inh)
CCN(CC)c1ccc2c(C)c(Cl)c(=O)oc2c1	none
Cc1cnc(SCc2ccccn2)nc1C1CCCN(C(=O)c2ccc3c(c2)OCCO3)C1 (stereo not given)	none (no result: HCV inh)
CCN(CC(=O)Nc1ccc(NC(C)=O)cc1)C(=O)c1cccnc1Sc1ccc(C)c(C)c1	none
COc1ccc(CCNc2cc(C)nc3c(-c4ccc(Cl)cc4)cnn23)cc1OC	HCV inh inconclusive
COc1cccc(CCNC(=O)c2c(O)nc3ccccn3c2=O)c1	none (no result: HCV inh)
CCOc1ccc(C2c3c(oc4ccc(C)cc4c3=O)C(=O)N2Cc2ccc3c(c2)OCO3)cc1OC (stereo not given)	none (no result: HCV inh)
O=S(=O)(c1ccccc1)c1nnn2c1nc(NC1CCN(Cc3ccccc3)CC1)c1ccccc12	HCV inh 8.91µM (no result: Vaccinia mCherry, VACV Venus inh) | HCV confirm 14.1µM | HCV host tox inactive
C=CC[C@@H](Cc1ccc(F)cc1)C(=O)OC[C@H]1CCCN1C(=O)[C@@H](CC=C)CC(=O)N(CCO)Cc1ccccc1	HCV inh inconclusive
CCOC(=O)CC(=O)CSc1nc2sc(C)cc2c(=O)n1Cc1ccco1	HCV inh inconclusive | HCV confirm 11.2µM | HCV host tox inactive
O=C(Nc1cccc(-n2cccn2)c1)C1CCCN(Cc2cccc(F)c2F)C1 (stereo not given)	HCV inh inconclusive
Cc1sc(NC(=O)Cc2ccc3c(c2)OCO3)nc1-c1ccc2c(c1)CCN2C(=O)c1ccc(F)cc1	HCV inh 1.26µM | HCV confirm 7.91µM | HCV host tox inactive
Cc1ccc(C)c2nc(SCC(=O)N3CCCc4ccccc43)c(C#N)cc12	HCV inh 6.31µM (no result: Vaccinia mCherry, VACV Venus inh) | HCV confirm 7.05µM | HCV host tox inactive
CCc1ccc(CN(Cc2ccco2)C(=O)c2cc(-c3ccc(Cl)cc3)on2)cc1	none (no result: HCV inh)
COCCCN1C(=O)N(c2ccc(F)cc2)C(=O)C1CC(=O)Nc1ccc(OC)cc1 (stereo not given)	none (no result: Vaccinia mCherry, VACV Venus inh)
O=C(COC(=O)c1cc([N+](=O)[O-])ccc1N1CCOCC1)NCc1ccccc1	none (no result: HCV inh)
CCC(CO)Oc1cc(NCc2ccccc2F)c2ncn(C(C)C)c2c1 (stereo not given)	HCV inh inconclusive
O=C(N/N=C\c1ccc(Cl)s1)c1ccc(Cn2cccn2)o1	none
CCn1c(CNc2ccc(C(=O)O)cc2)nc2ccccc21	none
c1cnc2c(c1)ccc1cccnc12	Vaccinia mCherry 3.55µM, VACV Venus inh inconclusive, HCV inh 8.91µM | HCV confirm 7.05µM | HCV host tox inactive
Cc1ccc(-n2c(-c3ccc(Br)cc3)c[n+]3c2CCc2ccc4cccnc4c2-3)cc1	HCV inh 2.51µM (no result: Vaccinia mCherry, VACV Venus inh) | HCV confirm 6.28µM | HCV host tox 14.1µM
COc1cc(NC(=O)c2ccccc2OCc2ccccc2)cc(OC)c1OC	HCV inh inconclusive (no result: Vaccinia mCherry, VACV Venus inh) | HCV confirm 14.1µM | HCV host tox inactive
CCOC(=O)N1CCC(NC(=O)CCc2c(C)nc3c(c(C)nn3C(C)(C)C)c2C)CC1	HCV inh 5.62µM (no result: Vaccinia mCherry, VACV Venus inh) | HCV confirm 12.5µM | HCV host tox inconclusive
